Measurements: PMC7862700, “An all-to-all approach to the identification of sequence-specific readers for epigenetic DNA modifications on cytosine”

Experiments:
Assay in all cases: DAPPL (digital affinity profiling via proximity ligation, sequencing); 10 mM Tris-HCl pH 7.5, 50 mM NaCl, 1 mM DTT, 4% glycerol, room temperature, 30 min; GST-TFs on glutathione beads, 16-mer random dsDNA library, 0.1% formaldehyde crosslink after washing; high values mean tight binding
Details in all cases: protein: recombinant; tags: N-terminal GST; dsDNA, one strand shown
FLI1 = target: T1, FLI1 (Homo sapiens, UniProt Q01543 1-452)
T1 sequence: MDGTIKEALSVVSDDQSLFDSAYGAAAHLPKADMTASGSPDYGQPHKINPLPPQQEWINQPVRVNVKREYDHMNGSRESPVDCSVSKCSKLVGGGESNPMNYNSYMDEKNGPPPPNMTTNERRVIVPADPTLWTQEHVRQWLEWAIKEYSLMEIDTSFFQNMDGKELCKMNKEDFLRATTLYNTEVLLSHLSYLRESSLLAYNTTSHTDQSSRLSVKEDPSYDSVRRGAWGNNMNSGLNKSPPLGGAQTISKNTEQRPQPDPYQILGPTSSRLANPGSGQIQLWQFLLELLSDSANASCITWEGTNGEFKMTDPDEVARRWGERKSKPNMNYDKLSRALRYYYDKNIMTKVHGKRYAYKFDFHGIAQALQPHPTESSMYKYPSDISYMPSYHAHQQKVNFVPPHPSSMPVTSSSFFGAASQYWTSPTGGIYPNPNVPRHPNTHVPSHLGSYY
Outline: (§1)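 Binding signal is defined as a hexamer's read frequency for one factor over its frequency for the tag-only sample. To obtain reads, GST-fused human transcription factors were expressed in yeast, captured on glutathione beads, barcoded with DNA and pooled with that sample. Pools met 200 nmole of a 16-mer random double-stranded DNA library in Tris/NaCl/DTT/glycerol buffer for 30 min at room temperature before washing, 0.1% formaldehyde crosslinking, proximity ligation (BsaI/T4 ligase, 1 h, 37 °C), PCR and Illumina NextSeq500 sequencing.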

ELK1 = target: T2, ELK1 (Homo sapiens, UniProt P19419 1-428)
T2 sequence: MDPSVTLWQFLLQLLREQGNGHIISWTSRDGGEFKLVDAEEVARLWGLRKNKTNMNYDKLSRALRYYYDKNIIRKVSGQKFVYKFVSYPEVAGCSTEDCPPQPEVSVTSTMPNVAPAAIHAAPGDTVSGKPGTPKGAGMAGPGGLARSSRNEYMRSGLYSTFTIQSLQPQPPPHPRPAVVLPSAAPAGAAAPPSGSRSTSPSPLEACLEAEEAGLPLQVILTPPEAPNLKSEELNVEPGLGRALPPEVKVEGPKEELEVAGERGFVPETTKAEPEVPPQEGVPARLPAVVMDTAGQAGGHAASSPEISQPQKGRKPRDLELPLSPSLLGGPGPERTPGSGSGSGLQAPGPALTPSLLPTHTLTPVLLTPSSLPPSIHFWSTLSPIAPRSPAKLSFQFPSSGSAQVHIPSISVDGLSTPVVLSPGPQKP
Outline: as §1

GABPA = target: T3, GABPA (Homo sapiens, UniProt Q06546 1-454)
T3 sequence: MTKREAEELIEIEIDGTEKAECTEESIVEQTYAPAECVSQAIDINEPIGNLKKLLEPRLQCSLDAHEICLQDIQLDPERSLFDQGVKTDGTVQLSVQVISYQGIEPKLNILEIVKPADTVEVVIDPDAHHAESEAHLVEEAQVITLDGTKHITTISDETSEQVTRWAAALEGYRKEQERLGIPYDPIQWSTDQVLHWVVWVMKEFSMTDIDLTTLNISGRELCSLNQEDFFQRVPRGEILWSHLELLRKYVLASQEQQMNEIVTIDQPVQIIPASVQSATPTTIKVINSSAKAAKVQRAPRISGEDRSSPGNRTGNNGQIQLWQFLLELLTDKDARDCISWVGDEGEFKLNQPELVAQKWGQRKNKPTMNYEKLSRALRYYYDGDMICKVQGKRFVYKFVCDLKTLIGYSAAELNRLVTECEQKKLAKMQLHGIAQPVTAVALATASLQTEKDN
Outline: as §1

ELF1 = ELF1 (Homo sapiens, UniProt P32519 1-619)
ELF1, sequence (P32519 whole entry): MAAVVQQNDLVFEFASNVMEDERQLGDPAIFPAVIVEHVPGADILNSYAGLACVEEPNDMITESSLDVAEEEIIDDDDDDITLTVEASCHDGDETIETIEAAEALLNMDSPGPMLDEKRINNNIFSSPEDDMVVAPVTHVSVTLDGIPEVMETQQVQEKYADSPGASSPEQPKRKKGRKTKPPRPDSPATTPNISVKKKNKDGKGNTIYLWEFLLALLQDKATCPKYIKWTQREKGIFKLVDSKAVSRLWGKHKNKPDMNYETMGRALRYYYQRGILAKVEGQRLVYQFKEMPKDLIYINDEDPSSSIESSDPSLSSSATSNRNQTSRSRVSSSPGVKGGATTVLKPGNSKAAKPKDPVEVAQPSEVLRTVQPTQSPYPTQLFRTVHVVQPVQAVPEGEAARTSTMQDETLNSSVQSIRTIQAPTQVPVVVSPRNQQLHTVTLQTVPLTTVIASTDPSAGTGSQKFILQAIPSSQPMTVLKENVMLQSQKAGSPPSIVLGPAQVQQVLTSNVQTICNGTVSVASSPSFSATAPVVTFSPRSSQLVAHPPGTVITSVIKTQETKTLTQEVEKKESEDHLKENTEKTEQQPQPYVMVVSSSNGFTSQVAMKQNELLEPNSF
Outline: as §1

EHF = target: T4, EHF (Homo sapiens, UniProt Q9NZC4 1-300)
T4 sequence: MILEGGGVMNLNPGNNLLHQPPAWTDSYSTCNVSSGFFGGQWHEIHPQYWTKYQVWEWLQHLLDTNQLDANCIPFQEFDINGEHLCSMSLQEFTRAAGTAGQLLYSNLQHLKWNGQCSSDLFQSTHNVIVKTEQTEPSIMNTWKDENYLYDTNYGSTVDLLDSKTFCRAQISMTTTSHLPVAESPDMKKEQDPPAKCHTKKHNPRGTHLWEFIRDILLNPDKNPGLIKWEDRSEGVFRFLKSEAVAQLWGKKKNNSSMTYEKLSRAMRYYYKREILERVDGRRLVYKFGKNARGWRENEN
Outline: as §1

SPI1 = SPI1 (Homo sapiens, UniProt P17947 1-270)
Outline: as §1

SPIB = SPIB (Homo sapiens, UniProt Q01892 1-262)
SPIB, sequence (Q01892 whole entry): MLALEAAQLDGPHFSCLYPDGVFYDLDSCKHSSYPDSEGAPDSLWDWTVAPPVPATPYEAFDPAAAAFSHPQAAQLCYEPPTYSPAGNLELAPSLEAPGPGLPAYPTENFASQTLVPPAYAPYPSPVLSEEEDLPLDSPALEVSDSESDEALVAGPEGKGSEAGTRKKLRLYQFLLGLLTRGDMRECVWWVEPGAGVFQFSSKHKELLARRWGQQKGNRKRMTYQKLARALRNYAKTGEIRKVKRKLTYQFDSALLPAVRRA
Outline: as §1

ETV5 = ETV5 (Homo sapiens, UniProt P41161 1-510)
ETV5, sequence (P41161 whole entry): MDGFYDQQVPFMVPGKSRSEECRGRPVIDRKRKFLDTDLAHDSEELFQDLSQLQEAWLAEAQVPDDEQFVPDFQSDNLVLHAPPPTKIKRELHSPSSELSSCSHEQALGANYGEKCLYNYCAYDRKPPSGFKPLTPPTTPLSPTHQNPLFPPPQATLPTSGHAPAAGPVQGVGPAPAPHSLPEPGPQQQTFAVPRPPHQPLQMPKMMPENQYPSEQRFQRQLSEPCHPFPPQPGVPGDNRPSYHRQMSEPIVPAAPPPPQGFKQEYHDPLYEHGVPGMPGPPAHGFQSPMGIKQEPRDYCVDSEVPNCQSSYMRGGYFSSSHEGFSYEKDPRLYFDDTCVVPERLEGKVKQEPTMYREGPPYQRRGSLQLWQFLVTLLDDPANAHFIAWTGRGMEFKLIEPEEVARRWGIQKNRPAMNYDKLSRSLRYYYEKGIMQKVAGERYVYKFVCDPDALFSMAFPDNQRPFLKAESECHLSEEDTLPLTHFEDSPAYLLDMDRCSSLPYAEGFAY
Outline: as §1

SPIC = target: T5, SPIC (Homo sapiens, UniProt Q8N5J4 1-248)
T5 sequence: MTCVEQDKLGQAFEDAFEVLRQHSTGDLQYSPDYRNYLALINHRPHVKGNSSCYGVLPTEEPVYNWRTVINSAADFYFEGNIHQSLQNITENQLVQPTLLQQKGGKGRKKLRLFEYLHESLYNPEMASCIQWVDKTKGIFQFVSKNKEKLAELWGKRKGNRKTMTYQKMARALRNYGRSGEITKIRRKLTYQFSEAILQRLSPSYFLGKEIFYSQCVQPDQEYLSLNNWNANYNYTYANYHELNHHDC
Outline: as §1

ELF4 = ELF4 (Homo sapiens, UniProt Q99607 1-663)
ELF4, sequence (Q99607 whole entry): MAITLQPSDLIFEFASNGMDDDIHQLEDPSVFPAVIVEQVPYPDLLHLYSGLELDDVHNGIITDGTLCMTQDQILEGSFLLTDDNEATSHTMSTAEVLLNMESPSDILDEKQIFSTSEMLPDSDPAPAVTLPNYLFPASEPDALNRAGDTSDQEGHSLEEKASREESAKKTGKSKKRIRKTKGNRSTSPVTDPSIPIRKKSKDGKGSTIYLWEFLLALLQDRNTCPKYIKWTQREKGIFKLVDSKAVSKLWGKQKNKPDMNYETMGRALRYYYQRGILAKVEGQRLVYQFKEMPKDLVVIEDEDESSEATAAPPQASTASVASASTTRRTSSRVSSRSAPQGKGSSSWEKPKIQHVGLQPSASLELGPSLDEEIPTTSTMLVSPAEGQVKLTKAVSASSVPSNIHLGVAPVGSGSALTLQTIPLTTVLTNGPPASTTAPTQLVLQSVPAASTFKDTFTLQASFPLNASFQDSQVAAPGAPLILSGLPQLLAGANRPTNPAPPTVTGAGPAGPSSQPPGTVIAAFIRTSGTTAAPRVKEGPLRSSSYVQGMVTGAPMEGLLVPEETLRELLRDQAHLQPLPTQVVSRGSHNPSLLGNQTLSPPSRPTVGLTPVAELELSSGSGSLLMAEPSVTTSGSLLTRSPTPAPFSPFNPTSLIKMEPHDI
Outline: as §1

ETV1 = ETV1 (Homo sapiens, UniProt P50549 1-477)
ETV1, sequence (P50549 whole entry): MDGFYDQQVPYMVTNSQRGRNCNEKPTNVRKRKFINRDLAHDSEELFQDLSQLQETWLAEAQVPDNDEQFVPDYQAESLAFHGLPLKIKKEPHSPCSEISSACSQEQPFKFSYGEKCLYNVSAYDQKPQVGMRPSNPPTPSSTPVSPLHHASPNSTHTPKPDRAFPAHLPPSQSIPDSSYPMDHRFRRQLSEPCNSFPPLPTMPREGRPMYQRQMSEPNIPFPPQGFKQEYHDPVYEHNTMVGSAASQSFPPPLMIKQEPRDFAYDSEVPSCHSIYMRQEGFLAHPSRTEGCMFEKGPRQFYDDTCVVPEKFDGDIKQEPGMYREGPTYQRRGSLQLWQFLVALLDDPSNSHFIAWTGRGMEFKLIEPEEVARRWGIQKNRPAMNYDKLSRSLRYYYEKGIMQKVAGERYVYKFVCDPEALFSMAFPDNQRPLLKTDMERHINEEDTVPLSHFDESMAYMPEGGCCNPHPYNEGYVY
Outline: as §1

ERF = target: T6, ERF (Homo sapiens, UniProt P50548 1-548)
T6 sequence: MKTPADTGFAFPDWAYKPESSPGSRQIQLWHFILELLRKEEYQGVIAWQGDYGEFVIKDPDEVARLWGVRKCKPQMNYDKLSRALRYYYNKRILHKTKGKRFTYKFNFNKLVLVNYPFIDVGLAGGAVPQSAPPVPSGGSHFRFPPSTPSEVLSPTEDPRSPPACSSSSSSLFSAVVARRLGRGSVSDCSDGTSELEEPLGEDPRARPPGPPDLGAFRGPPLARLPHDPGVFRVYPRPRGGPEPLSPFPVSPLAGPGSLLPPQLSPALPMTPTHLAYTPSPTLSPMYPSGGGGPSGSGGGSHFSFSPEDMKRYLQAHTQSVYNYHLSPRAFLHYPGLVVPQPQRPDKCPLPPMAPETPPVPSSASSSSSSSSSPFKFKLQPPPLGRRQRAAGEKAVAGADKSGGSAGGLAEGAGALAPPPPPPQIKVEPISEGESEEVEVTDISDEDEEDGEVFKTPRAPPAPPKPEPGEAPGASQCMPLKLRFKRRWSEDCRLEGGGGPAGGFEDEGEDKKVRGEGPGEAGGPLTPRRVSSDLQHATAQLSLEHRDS
Outline: as §1

ETS2 = target: T7, ETS2 (Homo sapiens, UniProt P15036 1-469)
T7 sequence: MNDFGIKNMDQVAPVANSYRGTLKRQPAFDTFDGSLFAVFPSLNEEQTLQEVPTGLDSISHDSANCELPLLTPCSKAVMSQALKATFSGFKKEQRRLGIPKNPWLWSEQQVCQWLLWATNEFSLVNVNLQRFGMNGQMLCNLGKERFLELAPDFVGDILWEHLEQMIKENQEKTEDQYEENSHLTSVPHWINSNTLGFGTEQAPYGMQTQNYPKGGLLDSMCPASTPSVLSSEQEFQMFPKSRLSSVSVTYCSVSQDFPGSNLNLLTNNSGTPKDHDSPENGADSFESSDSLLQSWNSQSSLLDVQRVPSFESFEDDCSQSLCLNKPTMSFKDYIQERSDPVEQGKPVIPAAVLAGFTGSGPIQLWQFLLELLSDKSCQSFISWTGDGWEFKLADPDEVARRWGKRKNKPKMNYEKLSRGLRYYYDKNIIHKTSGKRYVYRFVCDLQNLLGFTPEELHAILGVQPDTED
Outline: as §1

SPDEF = target: T8, SPDEF (Homo sapiens, UniProt O95238 1-335)
T8 sequence: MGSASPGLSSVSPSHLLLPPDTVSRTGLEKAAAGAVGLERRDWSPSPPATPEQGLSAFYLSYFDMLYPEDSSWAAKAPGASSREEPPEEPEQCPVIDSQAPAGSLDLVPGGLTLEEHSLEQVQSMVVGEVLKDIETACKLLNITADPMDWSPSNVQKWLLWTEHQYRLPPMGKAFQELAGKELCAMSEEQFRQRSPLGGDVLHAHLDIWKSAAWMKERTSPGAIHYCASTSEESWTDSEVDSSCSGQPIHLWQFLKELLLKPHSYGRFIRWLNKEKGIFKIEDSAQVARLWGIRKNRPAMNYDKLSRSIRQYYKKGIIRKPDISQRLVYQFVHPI
Outline: as §1

ETV6 = ETV6 (Homo sapiens, UniProt P41212 1-452)
ETV6, sequence (P41212 whole entry): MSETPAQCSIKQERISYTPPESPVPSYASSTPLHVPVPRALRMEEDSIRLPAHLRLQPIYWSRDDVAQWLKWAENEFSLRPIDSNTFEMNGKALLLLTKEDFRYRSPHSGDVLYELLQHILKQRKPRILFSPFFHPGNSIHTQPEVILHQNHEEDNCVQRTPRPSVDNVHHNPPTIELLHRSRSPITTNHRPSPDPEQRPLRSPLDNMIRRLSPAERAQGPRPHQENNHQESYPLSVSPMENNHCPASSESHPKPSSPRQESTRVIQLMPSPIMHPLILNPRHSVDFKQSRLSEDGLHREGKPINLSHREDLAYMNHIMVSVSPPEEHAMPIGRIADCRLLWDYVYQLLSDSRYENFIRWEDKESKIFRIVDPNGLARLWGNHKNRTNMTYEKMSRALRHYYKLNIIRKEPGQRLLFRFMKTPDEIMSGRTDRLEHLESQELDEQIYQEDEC
Outline: as §1

TCGTCA was tested, and the binding signal (FLI1) was 1.05 fold enrichment (6-mer frequency, TF over GST control), the binding signal (ELK1) was 1.09 fold enrichment (6-mer frequency, TF over GST control) and the binding signal (GABPA) was 1.06 fold enrichment (6-mer frequency, TF over GST control). The binding signal (ELF1) was 1.04 fold enrichment (6-mer frequency, TF over GST control), the binding signal (EHF) was 1.02 fold enrichment (6-mer frequency, TF over GST control) and the binding signal (SPI1) was 1.02 fold enrichment (6-mer frequency, TF over GST control). The binding signal (SPIB) was 1.04 fold enrichment (6-mer frequency, TF over GST control), the binding signal (ETV5) was 1.04 fold enrichment (6-mer frequency, TF over GST control) and the binding signal (SPIC) was 1.15 fold enrichment (6-mer frequency, TF over GST control). For the same sequence, the binding signal (ELF4) was 1.11 fold enrichment (6-mer frequency, TF over GST control), the binding signal (ETV1) was 1.09 fold enrichment (6-mer frequency, TF over GST control) and the binding signal (ERF) was 1.06 fold enrichment (6-mer frequency, TF over GST control). For the same sequence, the binding signal (ETS2) was 1.1 fold enrichment (6-mer frequency, TF over GST control), the binding signal (SPDEF) was 1.06 fold enrichment (6-mer frequency, TF over GST control) and the binding signal (ETV6) was 1.03 fold enrichment (6-mer frequency, TF over GST control).
